Source: PubChem
Most compounds without a hit are left out; they make up all but 2% or so of the library.
LEDGF integ inh – blockers of LEDGF/p75-dependent integrase strand transfer – biochemical, TR-FRET, high throughput, primary screen; hit rate 0.64% among 370,000; HIV-1 integrase (with human LEDGF/p75); inhibition, % at 3.7 µM; AID 743269, 2014; TR-FRET IN-LEDGF/p75 DNA integration, Eu/Cy5;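 active = inhibition above the screen-wide mean plus 3 SD, cut at about 13% in these data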;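 also: signal is the Cy5 over europium emission ratio at 671 and 618 nm; 0% = plate median of compound wells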
UHRF1 binding – UHRF1 methylated DNA binding inhibitors, primary screen, counter-screen for MBD2 inhibitor project, biochemical, TR-FRET, human UHRF1, single concentration; inhibition, % at 4.4 µM; E3 ubiquitin-protein ligase UHRF1 (Homo sapiens), Q96T88; hit rate 0.75% among 370,000; UHRF1 binding to methylated oligo; AID 687016, 2013;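 also: UHRF1 SRA domain binding a hemimethylated CpG hairpin DNA probe; 0% = median of test compound wells and 100% = reference inhibitor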
Target sequence (Q96T88 whole entry, looked up, the tested form may be a part): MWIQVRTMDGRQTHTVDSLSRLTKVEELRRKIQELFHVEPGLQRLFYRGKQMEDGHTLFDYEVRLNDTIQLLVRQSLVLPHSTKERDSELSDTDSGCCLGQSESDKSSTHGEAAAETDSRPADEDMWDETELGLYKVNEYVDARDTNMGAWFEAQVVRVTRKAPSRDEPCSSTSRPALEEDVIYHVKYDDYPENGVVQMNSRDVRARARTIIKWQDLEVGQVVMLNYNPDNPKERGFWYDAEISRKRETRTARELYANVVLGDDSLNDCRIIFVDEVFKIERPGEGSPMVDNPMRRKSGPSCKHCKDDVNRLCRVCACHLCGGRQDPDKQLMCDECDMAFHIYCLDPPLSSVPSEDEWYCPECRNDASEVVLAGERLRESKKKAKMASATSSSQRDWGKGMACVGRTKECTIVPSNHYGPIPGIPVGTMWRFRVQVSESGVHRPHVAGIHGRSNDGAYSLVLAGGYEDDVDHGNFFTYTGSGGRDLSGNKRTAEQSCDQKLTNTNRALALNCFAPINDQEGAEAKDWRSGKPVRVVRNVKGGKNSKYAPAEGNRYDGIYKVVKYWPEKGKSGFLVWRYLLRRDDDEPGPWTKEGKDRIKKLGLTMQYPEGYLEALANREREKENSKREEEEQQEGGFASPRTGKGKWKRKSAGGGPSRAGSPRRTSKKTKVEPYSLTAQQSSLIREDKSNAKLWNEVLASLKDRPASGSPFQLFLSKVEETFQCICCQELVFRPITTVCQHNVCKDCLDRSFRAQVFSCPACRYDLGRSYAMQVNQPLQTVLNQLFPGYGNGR
TCR CD3 inh – inhibitors of human TCR-CD3 interaction, primary screen, biochemical, fluorescence, TAMRA-labeled TCR probe; T-cell receptor (TCR); hit rate 0.37% among 360,000; AID 651800, 2012; inhibition, % at 9.4 µM; in the data active = inhibition above about 19%;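 also: recombinant mutant TCR 2C K166C tagged with TAMRA read by polarization; 0% = receptor in buffer alone and 100% = receptor with positive control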
MBD2 DNA inh – inhibitors of MBD2 binding to methylated DNA, primary screen, biochemical, TR-FRET, DNA-binding domain, human; Methyl-CpG-binding domain protein 2 (Homo sapiens), Q9UBB5; AID 686964, 2013; inhibition, % at 4.4 µM; MBD2 binding to methylated oligonucleotide; hit rate 0.31% among 370,000; in the data active = inhibition above about 13%
Rin1 Abl inh – inhibitors of Rin1-Abl protein binding, primary screen, biochemical, TR-FRET. Tyrosine-protein kinase ABL1 (Homo sapiens) + Ras and Rab interactor 1 (Homo sapiens), …. inhibition, % at 7.35 µM. hit rate 0.4% among 360,000; in the data active = inhibition above about 5%, passing the limit was not always enough
UHRF1 DNA bind – UHRF1 methylated DNA binding inhibitors, counter-screen for MBD2 inhibitor project, biochemical, TR-FRET, human UHRF1; UHRF1 binding to methylated oligonucleotide; inhibition, % at 4.4 µM; shares compounds with MBD2 DNA inh; hit rate 25% among 1,000;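 also: UHRF1 SRA domain binding a labeled hemimethylated CpG hairpin DNA; 0% = vehicle only and 100% = reference inhibitor with vehicle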
MBD2 confirm – inhibitors of MBD2 binding to methylated DNA, confirmation, biochemical, TR-FRET, DNA-binding domain, human; hit rate 26% among 1,000; AID 720531, 2013; inhibition, % at 4.4 µM; shares compounds with MBD2 DNA inh; TR-FRET MBD2-DBD binding to methylated oligonucleotide; in the data active = inhibition above about 14%
* marks the source's active call; other numbers are inactive results; . = not tested or not shown. Rule as the data show it, unless noted: active = inhibition above about 21%; inactive = the rest.

SMILES | LEDGF integ inh | UHRF1 binding | TCR CD3 inh | MBD2 DNA inh | Rin1 Abl inh | UHRF1 DNA bind | MBD2 confirm
CNC(C)C(=O)NC(C(=O)N1CCCC1C(=O)NC1CCCc2ccccc21)C(C)C (stereo not drawn) | 2.7 | 0.7 | -7.7 | 7.2 | 2.9 | . | .
CNC(=O)c1c(NC(=O)c2ccc(S(=O)(=O)N3CCCCC3)cc2)sc2c1CCN(C(C)C)C2 | -3.9 | 16.0 | -3.9 | 16.5* | -0.7 | 16.9 | 8.7
Cc1cnn(-c2cc(Oc3ccccc3)ncn2)c1 | 0.0 | 1.0 | 5.7 | 15.8* | -1.5 | 1.1 | 4.0
Cc1cccc2c(N=NC(=O)c3ccc(NS(=O)(=O)c4cccs4)cc3)c(O)[nH]c12 | -2.1 | 0.2 | 15.2 | 20.9* | -0.5 | 3.7 | 3.2
O=C(/C=C/c1ccc2ccccc2c1)c1ccoc1 | 1.7 | -6.5 | -3.5 | 20.4* | -0.2 | 6.7 | 2.4
Cc1ccc(CNCC(O)c2ccccc2)s1 (stereo not drawn) | -3.0 | -1.2 | 1.3 | 1.4 | 3.0 | . | .
CCn1cnc2cc(NC(=O)COc3ccc(C)cc3)ccc21 | -3.0 | 2.9 | 1.3 | 14.7* | 4.0 | 3.3 | 3.7
Cc1cccc(N(CC(=O)NC2CCCC2)C(=O)c2nsc(Cl)c2Cl)c1C | 3.4 | 0.0 | 1.0 | -3.3 | -1.5 | . | .
COc1cc2c(cc1OC)CN(C(=O)c1ccc(Br)o1)CC2 | 2.2 | -3.5 | 1.5 | -3.3 | 4.4 | . | .
C#CCN(Cc1ccco1)C(=O)c1nnc2c3cc(OC)ccc3n(S(=O)(=O)c3ccc(OC)cc3)c2n1 | -2.9 | 1.2 | -2.6 | 26.2* | . | 6.4 | 20.0*
CC(=O)Nc1cccc(-c2ccnc3c2CC(C(=O)NCc2ccncc2)O3)c1 (stereo not drawn) | -5.0 | 5.0 | -5.0 | 7.1 | -2.5 | . | .
COc1ccc2oc3cc(C)[n+]([O-])c(-c4ccc(Cl)cc4)c3c2c1 | 0.8 | 19.4 | 2.2 | 13.2* | 1.2 | 1.1 | 1.9
COc1ccc(-c2[nH]nc3oc(=O)cc(C)c23)cc1 | -2.0 | 20.4 | -0.6 | 14.5* | 0.9 | 2.9 | 1.4
O=C1c2ccccc2-c2cccnc21 | 2.5 | -10.7 | -3.4 | 15.8* | -2.1 | 1.8 | -5.5
N#Cc1cccnc1N1CCC(C(N)=O)CC1 | -4.1 | 0.1 | 7.2 | -4.3 | -1.8 | . | .
Cn1c(=O)n(CCOc2ccccc2Cl)c2ccccc21 | -3.5 | -0.6 | 6.9 | -5.4 | -2.6 | . | .
Cc1cc(C)n2cc(CSCc3ccco3)nc2n1 | 1.3 | -2.8 | 7.8 | -1.0 | -2.2 | . | .
N#CC1(NC(=O)CN2C(=O)c3ccc([N+](=O)[O-])cc3C2=O)CCCCC1 | -2.4 | -2.3 | -8.8 | 4.3 | 2.4 | . | .
Cc1ccc(CN2CCCCC(NC(=O)c3ccc(COc4ccccc4)cc3)C2=O)cc1 (stereo not drawn) | 1.6 | 1.8 | . | -1.1 | . | . | .
CCN(CC(=O)NC(C)(C)C)Cc1nc2c(Br)cc(Br)cc2c(=O)[nH]1 | 9.2 | -2.0 | 7.6 | 41.1* | -8.9 | 4.6 | 1.5
Cc1cc(C)c2nc3nc(C)c(C)cc3c(N)c2c1 | -0.8 | 25.5* | -3.2 | 21.5* | -8.3 | 41.4* | 37.6*
COc1cc(Cn2cc([C@]34C[C@H]5C(=O)N(C)CC(=O)N5[C@H]3N(S(=O)(=O)c3ccccc3)c3ccccc34)c3ccccc32)cc(OC)c1 | -0.9 | 2.6 | . | 5.8 | . | . | .
Cc1nn(C)c(Cl)c1/C=C/C(=O)O | -6.5 | 0.2 | 3.3 | 2.1 | -2.4 | . | .
COc1cc(NC(=O)c2ccc(OC)c([N+](=O)[O-])c2)ccc1NC(=O)c1ccco1 | 0.7 | -2.9 | -4.1 | 18.4* | 0.4 | 8.1 | 1.9
S=C(Nc1ccccc1Cl)N(Cc1ccccc1)Cc1cccnc1 | 1.9 | 1.1 | -2.2 | -6.6 | -1.1 | . | .
SMILES | LEDGF integ inh | UHRF1 binding | TCR CD3 inh | MBD2 DNA inh | Rin1 Abl inh | UHRF1 DNA bind | MBD2 confirm
COc1ccc(NC(=O)/C(C#N)=C\c2ccc(Br)o2)cc1 | 1.8 | 13.7 | -6.5 | 14.2* | -1.6 | 20.3 | 5.6
Cc1ccc(-c2csc3nc4cc(C(=O)NC5CCC(O)CC5)ccc4c(=O)n23)cc1 (stereo not drawn) | 1.1 | 19.8 | 3.7 | 13.8* | 2.9 | 12.8 | 7.6
CCOC(=O)N1CCC(NC(=O)c2cc(C(=O)NCc3cccc(Cl)c3)ccc2CO)CC1 | 0.6 | -1.1 | 6.2 | 2.1 | -1.7 | . | .
O=C(CSc1nnc2ccccn12)NC(=O)c1cccc([N+](=O)[O-])c1 | 2.2 | 4.2 | -3.1 | 2.7 | 0.1 | . | .
COc1ccccc1CCNC(=O)CSc1nc2c([nH]1)c(=O)n(C)c(=O)n2C | -3.8 | -0.7 | . | -0.3 | . | . | .
COc1cc(NCc2ccccc2O)c2ncccc2c1 | 1.3 | 0.0 | -5.2 | -1.5 | 0.3 | . | .
C#CCOCCOCCOCCNc1nc(N2CCN(C(=O)[C@H](CO)n3cc([C@@H](N)C(C)C)nn3)CC2)nc(N2CCN(C(=O)[C@H](CO)n3cc([C@@H](N)C(C)C)nn3)CC2)n1 | 5.4 | 22.0* | -3.4 | 15.0* | 0.4 | 10.6 | 5.6
Cc1ccc(NC(=O)CSc2nc3[nH]c(=O)cc(O)c3s2)c(Br)c1 | 6.9 | -1.4 | -2.9 | 64.3* | 2.5 | 5.7 | 2.4
